Source: ChEMBL document CHEMBL3988442, “University of Dundee, Small-Polar-MMV Screening Library” (2021)
The campaign covered roughly 48,000 compounds. About 13,000 (27%) showed an effect of 50% or more. Some of the results follow.

tested on: Wolbachia pipientis; test: Anti-Wolbachia Cell-Based Screen; type: functional; set-up: scale not given: in the data most compounds retested in dose-response had high values; conditions: 5 µM

Row | Compound | Percent Effect
1 | CN(C)C(=O)[C@]12CCCN(CC3CC3)C[C@H]1CN(c1ccccn1)C2.O=C(O)C(F)(F)F.O=C(O)C(F)(F)F | 89.5%
2 | N#CC1C(=O)Nc2c(cnn2C2CCCC2)C12CCCCC2 (centres undefined) | 30.08%
3 | COc1cc(C)nc(N2CCN(C(=O)CNC(C)(C)C)CC2)n1 | -7.081%
4 | CC(C)N1C[C@H](NC(=O)c2coc(COc3cccc(F)c3)n2)[C@@H](O)C1 | 0.03825%
5 | CCn1cnnc1C1CCN(C(=O)c2cccc(N(C)C)c2)CC1 | 182%
6 | Cc1ccsc1-c1nccn1CCS(=O)(=O)N1CCCC1 | -5.417%
7 | Cc1n[nH]c(CCC(=O)N2CCOC(Cc3ccc(F)cc3)C2)c1C (centres undefined) | 14.83%
8 | COCCCNC(=O)c1ccccc1S(C)(=O)=O | 133.8%
9 | Cc1cc(C)n(-c2ccc(C(=O)NCC(CO)Cc3cccs3)cc2)n1 (centres undefined) | 87.25%
10 | Cc1ccccc1CC(=O)N(C)C1CCN(c2ccccn2)CC1 | -4.877%
11 | COc1ccccc1CN(Cc1cccnc1)CC1CCCO1.O=C(O)CC(O)(CC(=O)O)C(=O)O (centres undefined) | 117.4%
12 | O=C(c1cc(CC2(NCC3CCCCC3)COC2)no1)N1CCCCC1 | 0.2272%
13 | Cc1noc(C2CCCN(C(=O)c3cc(-c4ccccc4)on3)C2)n1 (centres undefined) | 95.63%
14 | CC(C)N1[C@@H](C(=O)NCCN(C)C)C[C@H]2CN(c3ncccn3)C[C@H]21.O=C(O)C(F)(F)F.O=C(O)C(F)(F)F.O=C(O)C(F)(F)F | -8.926%
15 | Cc1cc(C)nc(NCCSc2cnn[nH]2)n1 | 5.167%
16 | O=C(O)C(F)(F)F.O=C(O)C(F)(F)F.O=C(O)c1c(-c2ccncc2)ncc2c1CCN(CC1CCOC1)C2 (centres undefined) | 92.6%
17 | Cn1nc(Cn2cccc2)c2c1CN(Cc1ccsc1)C2.O=C(O)C(F)(F)F | 0.5842%
18 | CC(=O)N1CCC(Nc2cc(F)ccc2OCC2CCCO2)CC1 (centres undefined) | 103.1%
19 | Cc1nc(-c2ccc(C(=O)O)cc2)cc(C2CCN(C(C)C)CC2)n1 | 130.3%
20 | CN(C)CCNC(=O)c1ccc(OC2CCN(C(=O)CO)CC2)c(Cl)c1 | 12.3%
21 | CCC(CC)N(Cc1ccc2c(c1)OCO2)C(=O)c1ccc(=O)n(C)c1 | -1.967%
22 | COc1cc(-c2cccc3c2OC(CN)C3)cc(OC)c1OC (centres undefined) | 1.955%
23 | NC(=O)NC(CC(=O)N1CCc2sccc2C1)c1ccccc1F (centres undefined) | 105.1%

Row | Compound | Percent Effect
24 | CCO[C@@H]1CCN(C(=O)c2cnc(C)cn2)[C@@H]1Cc1cnn(C)c1 | -1.532%
25 | CN1CC(Nc2ccc(Br)cc2C#N)CCC1=O (centres undefined) | -7.586%
26 | Cn1nc2c(cc1=O)CN(Cc1nnc(-c3ccc(F)cc3)o1)CC2 | -3.918%
27 | CC(C)Cn1ccnc1CNC(=O)NC(C)(C)c1nccs1 | 4.874%
28 | Cc1cccc(CNc2nnc(C(C)C)o2)c1 | -24.34%
29 | CC(C)c1nc2c(n1C)CCN(CCc1ccccn1)C2 | 5.197%
30 | CNC(=O)[C@H]1C[C@@H]2CN(C(=O)c3cscn3)C[C@@H]2N1S(C)(=O)=O | -14.13%
31 | CN(CC1CCCCO1)S(=O)(=O)c1cccc(C(=O)N2CCOCC2)c1 (centres undefined) | 99.86%
32 | COC(=O)c1cccn1C1CCN(C(=O)c2ccc(C)cc2O)CC1 | 105.5%
33 | CN(Cc1cccs1)C1CCC[C@@H]2CN(C(=O)c3cccn3C)C[C@H]12 (some centres undefined) | 17.98%
34 | NC(=O)c1cccc(CC2CCN(C(=O)CO)C2)c1 (centres undefined) | -21.34%
35 | CC(C)(C)c1noc(CN2CCN(C(=O)c3ccco3)CC2)n1 | -32.87%
36 | Cc1cc(C(=O)N2CCN(C(=O)Cc3ccccn3)CC2)c(C)s1 | 2.124%
37 | Cc1ccc2cc(C3(O)CCN(C(=O)CN4CCCC4)CC3)ccc2n1 | -0.9065%
38 | COCC(=O)N1CCC2(CC1)CNc1ccc(F)cc12.O=C(O)C(F)(F)F | 7.249%
39 | CCCc1nnsc1C(=O)NCC1CCN(C(=O)c2ccncc2)CC1 | 2.794%
40 | COc1ccc(CN2CCN(c3nccnc3OC)CC2=O)cc1 | -6.7%
41 | O=C(c1cccnc1)N1CCN2C(=O)N(Cc3ccc(F)cc3)C[C@H]2C1 | 2.014%
42 | CS(=O)(=O)NC1CCN(C(=O)CCn2cccn2)CC1 | -7.028%
43 | COc1cccc(S(=O)(=O)N2CCCc3c(OC)nn(C)c3C2)c1 | -0.459%
44 | Cc1nc(CCNC(=O)C2CC(=O)N(C(C)(C)C)C2)sc1C (centres undefined) | 2.949%
45 | Fc1ccc(N2CCCN(Cc3ccc(-c4cc[nH]n4)o3)CC2)cc1 | 76.67%
46 | Cn1cc(N2CC3(CCN(S(C)(=O)=O)C3)CC2=O)cn1 (centres undefined) | -6.805%

Row | Compound | Percent Effect
47 | Cc1ccc([C@@H]2CN(C(=O)CCc3ccco3)C[C@H]2N(C)C)cc1 | -4.926%
48 | COc1ccccc1C(C)N1CCN(S(C)(=O)=O)CC1 (centres undefined) | -21.28%
49 | O=S(=O)(NCCCN1CC=CC1)c1cncc(Cl)c1 | -17.29%
50 | COCCOc1ccccc1C(=O)N(C)Cc1ncc(C)c(OC)c1C | -3.129%
51 | COCc1nc(CNC2CCSCC2)no1 | -3.755%
52 | Cc1cn2c(n1)CCC(NC(=O)c1ccc(CS(C)(=O)=O)o1)C2 (centres undefined) | -5.623%
53 | CC(NC(=O)c1ccoc1)c1ccc2c(c1)CCC(=O)N2 (centres undefined) | 97.13%
54 | COc1ccc(C[C@H]2CN(c3cc(OC)ncn3)CC[C@H]2OC)cc1.O=C(O)C(F)(F)F | -1.133%
55 | CCOc1ncccc1NC(=O)c1cc2c(s1)CCC2 | -11.29%
56 | CN(C)C(=O)Cc1ccc(NCc2nccn2C)cc1 | -22.63%
57 | O=C(O)C(F)(F)F.O=C(O)[C@]12CCCN(Cc3ccoc3)C[C@H]1CN(c1ncccn1)C2 | 0.4182%
58 | CCN(C)C(=O)c1ccc(N2CCC(Oc3cccc(F)c3)CC2)nc1 | -6.141%
59 | Cc1c(C(=O)NCC2CCN(Cc3ccco3)C2)[nH]c2ccccc12 (centres undefined) | 19.49%
60 | Cc1ccc(F)c(S(=O)(=O)NCc2[nH]ncc2Br)c1 | -8.756%
61 | CC(=O)N1CC[C@H]2OCC[C@@H](C(=O)N3CCCCO3)[C@@H]2C1 | 7.512%
62 | CN1CCCC(c2nnc3n2CCN(S(=O)(=O)c2ccccc2Cl)C3)C1 (centres undefined) | 97.31%
63 | Cc1ccc(OCCN(C)Cc2cscn2)cc1 | -7.225%
64 | COc1cccc(C(=O)N2CCN(C(=O)CCCn3ccnc3)CC2)c1 | -1.45%
65 | Cc1nc(NCc2nccn2C)cc(C2COCCN2)n1 (centres undefined) | 145.4%
66 | CCc1nccc(CN2CCC(CNC(=O)[C@H]3CC[C@H](C)CC3)C2)n1 (some centres undefined) | -6.322%
67 | COc1cccc(OCC2CCCN(C(=O)Cc3cccc(O)c3)C2)c1 (centres undefined) | -41.73%
68 | FC(F)(F)Cn1ccnc1CNCCn1cccn1 | -10.84%
69 | c1csc(-c2nc(CN3CCn4c(nnc4C4CC4)C3)co2)c1 | -3.067%

Row | Compound | Percent Effect
70 | CCO[C@@H]1C[C@H]2CN(Cc3ccc(C)o3)CCN2C1.O=C(O)C(F)(F)F.O=C(O)C(F)(F)F | -6.795%
71 | Cc1cccc(C(=O)N2CCc3ncnc(C4CCOC4)c3CC2)n1.O=C(O)C(F)(F)F (centres undefined) | -11.48%
72 | O=C(c1coc(COc2cccc(F)c2)n1)N1CC[C@H](O)[C@@H](O)C1 | -11.67%
73 | CC(C)c1nsc(N2CCn3c(nnc3C(F)(F)F)C2)n1 | -8.607%
74 | Cc1csc(C2CCCCN2C(=O)CCCn2cccn2)n1 (centres undefined) | -9.362%
75 | Cn1cc(CN(CC2(O)CNCCOC2)C2CCCCC2)cn1 (centres undefined) | 106.6%
76 | COCCCN1CCN(C(=O)C(c2cccc(F)c2)N(C)C)CC1 (centres undefined) | -8.976%
77 | Cn1ccnc1CN1CCC(CCC(=O)Nc2ccccc2Cl)CC1 | 11.71%
78 | CCc1nc(C2CCCN(C(=O)CC3CCOCC3)C2)no1 (centres undefined) | 122.8%
79 | Cc1cnn(CCNCc2nccn2CC(F)(F)F)c1 | -5.156%
80 | O=c1cc(CNCc2ccc3c(c2)OCO3)nc2ccc(Br)cn12 | 115.5%
81 | Cc1csc2c(C3CCN(CCOc4ccccc4F)CC3)nc(C)n12 | 93.69%
82 | CCc1ccc(C(=O)N2CCC(N(C)C(=O)OC(C)(C)C)C2)o1 (centres undefined) | 8.552%
83 | CCCN1C(=O)c2ccccc2C1OC (centres undefined) | 104.1%
84 | O=C(C[C@H]1[C@H]2CN(C(=O)CO)C[C@@H]12)Nc1cccnc1 | 10.82%
85 | O=C(Cc1cccc(Cl)c1)N[C@@H]1CCNC[C@H]1O | 4.451%
86 | Cc1ccc(=O)n(Cc2csc(N(C)C3CC3)n2)n1 | 2.512%
87 | Cc1ccc2oc(CNC(C)c3nnc4n3CCCC4)cc2c1 (centres undefined) | -13.95%
88 | CN1CC[C@@H]2[C@@H](CO[C@H]2CNC(=O)c2nccn2C)C1.O=C(O)C(F)(F)F | -30.91%
89 | CCc1nc2n(n1)CCCC2Nc1nc(C2CC2)ns1 (centres undefined) | 8.759%
